Data reported in PubChem BioAssay (NCATS).
Values joined by “and” are separate entries in the source; they are usually repeats but may differ in a detail not shown here. Equal values may be shown once. Inconclusive results are not listed. More than one record can exist for a structure, and the calls need not agree. Active and inactive are the calls of the source. Unless noted, calls follow the shape of the dose curve; as a rule, active = well fitted curve in the direction sought with a large enough effect; inconclusive = small, poorly fitted or top-dose-only effect, or another doubt; inactive = no such curve, though single readings can be large; an effect the other way counts as inactive or inconclusive.

Tests used:
[1] = Cellular Toxicity (caspase-3) H-4-II-E (AID 663);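 also: cells exposed to compound for 16 hr before readout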
Procedure, shortened: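 H-4-II-E rat hepatoma, 1500 cells/well, 5 hr settle at 37 °C; compound 16 hr, 37 °C, complete medium; Caspase-Glo 3/7, 20 min RT; luminescence. DMSO = 0%, 100 uM tamoxifen = 100%; Hill-equation AC50.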

[2] = Cellular Toxicity (caspase-3) Hek293 (AID 664);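 also: cells exposed to compound for 16 h at 37 °C before readout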
Procedure, shortened: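 Apoptosis readout: Caspase-Glo 3/7 signal in human HEK293 cells following 16-hour compound incubation. Responses scaled between DMSO baseline and 100 uM tamoxifen.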

[3] = Cellular Toxicity (caspase-3) N2a (AID 665);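 also: compound exposure lasted 16 h at 37 °C before readout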
Procedure, shortened: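 Concentration-response qHTS: compound-induced caspase-3/7 luminescence in N2a cells (16 h, 37 °C), relative to DMSO and 10 uM staurosporine controls; AC50 obtained using the standard Hill equation.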

[4] = Cellular Toxicity (caspase-3) NIH 3T3 (AID 666);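 also: caspase signal read after 16 h compound exposure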
Procedure, shortened: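 Activity: caspase-3/7 induction, NIH 3T3 cells, 16 hr treatment at 37°C, luminescent Caspase-Glo detection; AC50 via Hill equation.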

[5] = Cellular Toxicity (caspase-3) Renal Proximal Tubule (AID 667);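 also: cells exposed to compound for 16 hours at 37 °C before detection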
Procedure, shortened: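 Freshly isolated primary rat kidney proximal tubule cells, 1000/well, treated 16 hr at 37 °C, then Caspase-Glo 3/7 luminescence after 1 hr. Normalized to DMSO and 10 uM staurosporine; AC50 from Hill fit.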

[6] = molecular target: Cytochrome P450 3A4 (Homo sapiens) (UniProt P08684); assay: qHTS Assay for Inhibitors and Substrates of Cytochrome P450 3A4 (AID 884); also: nearly all actives have a fitted effect of over 50% in size
Procedure, shortened: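 Luminescent readout of luciferin produced by CYP3A4 (20 nM) dealkylation of Luciferin-PPXE, 25 uM (its KM). NADPH-driven reaction ran 60 min at RT after 10 min compound preincubation; data scaled to 57 uM ketoconazole as 100% inhibition.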

[7] = molecular target: Cytochrome P450 2C19 (Homo sapiens) (UniProt P33261); assay: qHTS Assay for Inhibitors and Substrates of Cytochrome P450 2C19 (AID 899); also: nearly all actives have a fitted effect of over 60% in size; also: potency is read from the fitted curve at half-maximal effect
Procedure, shortened: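 Luminescent read-out of luciferin formed from Luciferin-H EGE (10uM, equal to KM). Enzyme 5nM in 50mM KPO4; compound added, 10 min at 37C, then NADPH regenerating system for 60 min at 37C. Full inhibition defined by 57uM ketoconazole.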

[8] = Cell Viability - LYMP2-001 (AID 921); also: series mostly up to about 92 µM; nearly all actives have a fitted effect of over 70% in size
Procedure, shortened: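 Human lymphoblastoid LYMP2-001 cells, 2500 per well, in complete medium, treated 24 h at 37 C. Viability from cellular ATP by CellTiter-Glo luminescence; AC50 from Hill-equation fits of qHTS concentration-response.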

[9] = molecular target: Cytochrome P450 3A4 (Homo sapiens) (UniProt P08684); assay: qHTS Assay for Activators of Cytochrome P450 3A4 (AID 885); also: nearly all actives have a fitted effect of over 65% in size
Procedure, shortened: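 CYP3A4 activity: Luciferin-PPXE O-dealkylation, 25uM substrate, 200mM KPO4, RT throughout. Read-out is luciferase luminescence; higher values reflect activation.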

[10] = Confirmation and Secondary Assay for Modulators of Hemoglobin Beta Chain Splicing at IVS2 654 locus (AID 910);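 also: HeLa cells stably carrying EGFP split by mutant beta-globin IVS2-654 intron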
Procedure, shortened: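 HeLa cells stably expressing EGFP interrupted by β-globin IVS2-654 intron, seeded overnight in Opti-MEM/2% FCS, then treated 2 days at 37 °C. Restored splicing read as total peak GFP intensity per well by laser scanning cytometry (488 nm excitation, 500–520 nm emission); 500 nM antisense PNA as control.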

[11] = molecular target: Guanine nucleotide-binding protein G(i) subunit alpha-1 (Homo sapiens) (UniProt P63096); assay: qHTS Assay for Inhibitors of RGS12 GoLoco Motif Activity (Green Fluorophore) (AID 879);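 also: negative values mean loss of peptide binding seen as reduced polarization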
Procedure, shortened: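 A drop in FITC polarization marked displacement of the FITC-tagged RGS12 GoLoco peptide (10 nM) from Gαi1 (50 nM). Compounds were incubated 10 min at room temperature in Tris pH 7.5 buffer containing 150 mM NaCl, 0.1 mM GDP and 0.05% NP40; unlabeled peptide titration served as control.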

[12] = molecular target: Cytochrome P450 2C9 (Homo sapiens) (UniProt P11712); assay: qHTS Assay for Inhibitors and Substrates of Cytochrome P450 2C9 (AID 883); also: nearly all actives have a fitted effect of over 60% in size
Procedure, shortened: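 10nM CYP2C9 + 100uM Luciferin-H (=KM), 25mM KPO4; cpd 10 min 37C; NADPH regen, 60 min 37C; stop/detect with P450 Glo-Buffer 20 min; luminescence. Norm. to 57uM sulphaphenazole as full inhibition.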

[13] = molecular target: Cytochrome P450 2D6 (Homo sapiens) (UniProt P10635); assay: qHTS Assay for Inhibitors and Substrates of Cytochrome P450 2D6 (AID 891); also: nearly all actives have a fitted effect of over 60% in size; also: potency is read from the fitted curve at half-maximal effect
Procedure, shortened: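 Luminescent read-out of luciferin formed by 5 nM human CYP2D6 demethylating 30 uM Luciferin-ME EGE (Km level) over 60 min at room temperature after NADPH regeneration addition. Data normalized to full inhibition by 1.43 uM quinidine.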

[14] = qHTS Assay for Identification of Small Molecule Agonists for Thrombopoietin (TPO) Signaling Pathway (AID 917)
Procedure, shortened: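 Stimulation at the TPO EC50 (26 pM final) was used to detect activators. Ba/F3 mouse cells bearing human TPO receptor and a luciferase reporter under the Glycoprotein IIb promoter were exposed to compounds for 24 hrs at 37 C.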

[15] = molecular target: Muscarinic acetylcholine receptor M1 (Rattus norvegicus) (UniProt P08482); assay: qHTS Assay for Antagonists of Acetylcholine Muscarinic M1 Receptor: Kinetic Measurement of Intracellular Calcium Response (AID 943);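 also: Fluo-4 calcium signal as peak divided by basal fluorescence over 4 min; series mostly up to about 35 µM; nearly all actives have a fitted effect of over 75% in size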
Procedure, shortened: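 Quantitative HTS in CHO-M1 (rat receptor) cells: 10 min compound exposure ahead of 100 nM carbachol, Fluo-4 fluorescence followed 4 min, value expressed as peak-to-basal ratio.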

[16] = molecular target: Pyruvate kinase (Leishmania mexicana) (UniProt Q27686); assay: qHTS Validation Assay for Inhibitors of Leishmania Mexicana Pyruvate Kinase (AID 945)
Procedure, shortened: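 Mutant LmPYK (E451W), 0.2 nM, plus 0.5 mM PEP and 0.1 mM ADP in 50 mM imidazole pH 7.2 containing 0.01% Tween 20 and 0.05% BSA. Incubated 1 h at room temperature; luminescence via PKLight, normalized to DMSO.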

[17] = qHTS Assay for Identification of Small Molecule Antagonists for NFkB Signaling Pathway (AID 895; active = well fitted inhibition curve with a large enough effect in the signal ratio, with a control signal flat, not every such curve was filed as active; the % refers to the signal ratio; also: potency is read from the fitted curve at half-maximal effect)
Procedure, shortened: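 ME-180 NFkB-bla cells (beta-lactamase under NFkB response element), plated overnight, treated with compound then 10 pM TNF alpha (about EC50) for 5 hrs at 37 C. LiveBLAzer FRET read at 460/530 nm emission, 405 nm excitation.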

[18] = qHTS Assay for Identification of Small Molecule Antagonists for Thrombopoietin (TPO) Signaling Pathway (AID 918); settings: TPO-dependent cell signaling reporter, antagonist mode; also: potency is read from the fitted curve at half-maximal effect; nearly all actives have a fitted effect of over 60% in size
Procedure, shortened: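 Antagonist mode at EC50 TPO (26 pM) in IL-3-free medium; murine Ba/F3 cells with human TPO receptor and GPIIb-promoter luciferase, 24 hrs at 37 C before luminescent detection.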

Measured: Potency

Guanine nucleotide-binding protein G(i) subunit alpha-1 (Homo sapiens), sequence (P63096 whole entry, looked up): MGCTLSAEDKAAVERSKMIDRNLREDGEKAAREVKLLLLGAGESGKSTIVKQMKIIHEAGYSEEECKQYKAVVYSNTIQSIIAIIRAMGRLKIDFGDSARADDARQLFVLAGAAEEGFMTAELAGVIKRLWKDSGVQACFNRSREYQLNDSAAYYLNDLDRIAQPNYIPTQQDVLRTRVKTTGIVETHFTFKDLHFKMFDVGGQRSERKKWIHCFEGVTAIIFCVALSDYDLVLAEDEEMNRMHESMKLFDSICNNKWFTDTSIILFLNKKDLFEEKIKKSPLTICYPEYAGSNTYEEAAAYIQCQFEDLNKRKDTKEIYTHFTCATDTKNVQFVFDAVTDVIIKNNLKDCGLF
Cytochrome P450 2D6 (Homo sapiens), sequence (P10635 whole entry, looked up): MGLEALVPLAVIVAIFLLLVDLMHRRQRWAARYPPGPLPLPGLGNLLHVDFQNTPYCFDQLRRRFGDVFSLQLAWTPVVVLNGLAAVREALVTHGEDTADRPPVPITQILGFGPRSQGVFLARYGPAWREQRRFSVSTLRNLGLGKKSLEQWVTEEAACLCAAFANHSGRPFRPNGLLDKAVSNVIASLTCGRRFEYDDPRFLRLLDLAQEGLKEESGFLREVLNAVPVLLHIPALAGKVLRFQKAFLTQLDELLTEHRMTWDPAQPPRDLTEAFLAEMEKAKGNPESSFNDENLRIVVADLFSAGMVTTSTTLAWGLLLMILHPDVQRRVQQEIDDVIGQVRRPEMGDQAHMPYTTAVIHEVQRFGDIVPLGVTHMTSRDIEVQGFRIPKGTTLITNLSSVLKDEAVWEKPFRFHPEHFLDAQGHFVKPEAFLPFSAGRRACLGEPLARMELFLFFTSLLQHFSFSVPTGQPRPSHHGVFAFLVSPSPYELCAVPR
Cytochrome P450 2C9 (Homo sapiens), sequence (P11712 whole entry, looked up): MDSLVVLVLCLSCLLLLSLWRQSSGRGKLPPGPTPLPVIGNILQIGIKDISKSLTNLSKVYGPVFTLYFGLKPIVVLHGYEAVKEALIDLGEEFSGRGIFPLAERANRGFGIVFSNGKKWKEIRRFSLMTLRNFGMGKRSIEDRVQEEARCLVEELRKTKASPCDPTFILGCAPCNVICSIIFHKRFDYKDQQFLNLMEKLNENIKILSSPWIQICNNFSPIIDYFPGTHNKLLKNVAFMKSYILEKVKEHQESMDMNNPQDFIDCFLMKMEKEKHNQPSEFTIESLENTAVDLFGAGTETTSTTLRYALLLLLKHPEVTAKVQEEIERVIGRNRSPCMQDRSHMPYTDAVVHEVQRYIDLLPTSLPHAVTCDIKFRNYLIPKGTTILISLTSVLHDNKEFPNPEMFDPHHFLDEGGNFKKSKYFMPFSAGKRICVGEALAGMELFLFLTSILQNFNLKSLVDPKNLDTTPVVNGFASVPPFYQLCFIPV
Muscarinic acetylcholine receptor M1 (Rattus norvegicus), sequence (P08482 whole entry, looked up): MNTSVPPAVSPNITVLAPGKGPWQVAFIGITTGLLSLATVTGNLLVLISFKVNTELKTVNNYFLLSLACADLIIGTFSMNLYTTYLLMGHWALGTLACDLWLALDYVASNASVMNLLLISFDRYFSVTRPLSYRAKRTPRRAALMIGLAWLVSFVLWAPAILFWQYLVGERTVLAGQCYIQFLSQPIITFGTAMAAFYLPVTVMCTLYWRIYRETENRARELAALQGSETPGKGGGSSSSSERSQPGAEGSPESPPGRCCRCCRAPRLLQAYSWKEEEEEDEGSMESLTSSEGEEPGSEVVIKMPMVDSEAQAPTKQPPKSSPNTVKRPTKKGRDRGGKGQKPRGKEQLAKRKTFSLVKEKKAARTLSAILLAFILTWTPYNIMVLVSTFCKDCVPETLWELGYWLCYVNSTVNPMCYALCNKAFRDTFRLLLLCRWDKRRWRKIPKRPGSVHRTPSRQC
Cytochrome P450 3A4 (Homo sapiens), sequence (P08684 whole entry, looked up): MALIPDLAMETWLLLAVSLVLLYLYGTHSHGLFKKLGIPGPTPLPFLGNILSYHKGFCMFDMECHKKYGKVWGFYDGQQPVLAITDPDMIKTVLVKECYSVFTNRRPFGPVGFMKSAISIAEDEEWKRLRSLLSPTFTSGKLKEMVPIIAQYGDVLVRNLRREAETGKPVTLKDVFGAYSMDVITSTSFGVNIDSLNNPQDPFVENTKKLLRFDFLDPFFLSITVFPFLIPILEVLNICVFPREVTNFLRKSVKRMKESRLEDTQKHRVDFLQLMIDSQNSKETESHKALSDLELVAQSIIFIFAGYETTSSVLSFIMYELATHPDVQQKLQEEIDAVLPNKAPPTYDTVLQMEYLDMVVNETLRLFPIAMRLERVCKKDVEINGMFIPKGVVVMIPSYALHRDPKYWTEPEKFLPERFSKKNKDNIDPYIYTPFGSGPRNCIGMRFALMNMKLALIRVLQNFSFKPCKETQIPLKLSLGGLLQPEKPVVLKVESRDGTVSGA
Pyruvate kinase (Leishmania mexicana), sequence (Q27686 2-499 E452W): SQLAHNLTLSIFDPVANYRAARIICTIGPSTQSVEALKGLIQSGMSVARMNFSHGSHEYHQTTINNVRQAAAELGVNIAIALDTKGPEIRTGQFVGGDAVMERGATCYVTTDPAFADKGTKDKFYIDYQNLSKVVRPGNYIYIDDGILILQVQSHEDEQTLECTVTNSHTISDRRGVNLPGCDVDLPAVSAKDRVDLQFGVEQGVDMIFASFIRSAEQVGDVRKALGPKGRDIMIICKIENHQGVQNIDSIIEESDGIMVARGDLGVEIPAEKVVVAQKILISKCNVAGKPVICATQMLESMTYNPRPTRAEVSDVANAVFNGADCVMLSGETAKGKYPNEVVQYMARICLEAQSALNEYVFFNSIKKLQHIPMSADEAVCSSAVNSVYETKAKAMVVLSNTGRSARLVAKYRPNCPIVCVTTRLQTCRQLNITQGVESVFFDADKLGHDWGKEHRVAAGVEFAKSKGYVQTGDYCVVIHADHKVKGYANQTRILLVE
Cytochrome P450 2C19 (Homo sapiens), sequence (P33261 whole entry, looked up): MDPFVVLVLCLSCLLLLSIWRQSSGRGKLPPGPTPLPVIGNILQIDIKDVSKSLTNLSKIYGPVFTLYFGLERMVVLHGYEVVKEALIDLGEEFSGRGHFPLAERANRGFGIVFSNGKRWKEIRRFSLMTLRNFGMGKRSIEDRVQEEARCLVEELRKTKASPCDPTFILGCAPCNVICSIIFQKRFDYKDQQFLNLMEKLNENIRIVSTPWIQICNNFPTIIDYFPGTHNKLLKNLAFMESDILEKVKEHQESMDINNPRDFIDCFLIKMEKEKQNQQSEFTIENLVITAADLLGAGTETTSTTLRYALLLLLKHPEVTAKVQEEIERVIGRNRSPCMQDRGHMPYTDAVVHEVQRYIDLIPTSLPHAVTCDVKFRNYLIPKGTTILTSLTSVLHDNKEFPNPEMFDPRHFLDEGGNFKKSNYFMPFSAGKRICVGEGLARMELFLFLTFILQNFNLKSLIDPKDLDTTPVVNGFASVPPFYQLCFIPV

CCCCOC(=O)c1ccc(O)cc1
active: [7] 6.31 µM
inactive: [1] | [2] | [3] | [4] | [5] | [6] | [8]

Cc1cc2nc3c(=O)[nH]c(=O)nc-3n(C[C@H](O)[C@H](O)[C@H](O)CO)c2cc1C
inactive: [1] | [2] | [3] | [4] | [5] | [9] | [8]

Oc1cccc(O)c1
inactive: [1] | [2] | [3] | [4] | [5] | [9] | [10] | [8]

Nc1cc(=O)[nH]c(N)n1
inactive: [11] | [12] | [13] | [7] | [14] | [15] | [16]

CC(=O)OCC(=O)[C@@]1(O)CC[C@H]2[C@@H]3CCC4=CC(=O)CC[C@]4(C)[C@H]3C(=O)C[C@@]21C
inactive: [11] | [6] | [14] | [16]

CN(C)CCC=C1c2ccccc2CCc2ccccc21
inactive: [1] | [2] | [3] | [4] | [5] | [11] | [6] | [9] | [10] | [14] | [16]

Cc1c(O)cccc1C(=O)N[C@@H](CSc1ccccc1)[C@H](O)CN1C[C@H]2CCCC[C@H]2C[C@H]1C(=O)NC(C)(C)C
inactive: [3] | [4] | [5]

C#CCN(C)Cc1ccccc1
inactive: [11] | [6] | [14] | [15] | [16]

NC(=O)c1ncn([C@@H]2O[C@H](CO)[C@@H](O)[C@H]2O)n1
inactive: [1] | [2] | [3] | [4] | [5] | [11] | [8]

CC(C)C(=O)c1c(C(C)C)nn2ccccc12
inactive: [11] | [12] | [7] | [14] | [15] | [16]
inactive and 39.8 nM (active): [13]

C=Cc1c(C)c2cc3[nH]c(cc4nc(cc5nc(cc1[nH]2)C(C)=C5CCC(=O)O)C(CCC(=O)O)=C4C)c(C)c3C=C
inactive: [11] | [6] | [7] | [10] | [14] | [15] | [16]

CC12CCC(CC1)C(C)(C)O2
inactive: [1] | [2] | [3] | [4] | [5] | [6] | [10] | [8]

C[C@]12C[C@H](O)[C@H]3[C@@H](CCC4=CC(=O)CC[C@@]43C)[C@@H]1CC[C@@H]2C(=O)CO
inactive: [1] | [2] | [3] | [4] | [5] | [8] | [15] | [16]

CCN(CC)CCNC(=O)c1cc(Cl)c(N)cc1OC
inactive: [11] | [6] | [10] | [14] | [16]

O=C1O[C@H]([C@@H](O)CO)C(O)=C1O
inactive: [1] | [2] | [3] | [4] | [5] | [6] | [8]

Cc1cc(CC(=O)O)n(C)c1C(=O)c1ccc(Cl)cc1
inactive: [1] | [2] | [3] | [4] | [5] | [6] | [10] | [8]

CNCCCC1c2ccccc2C=Cc2ccccc21
inactive: [11] | [9] | [16]
active: [13] 3.98 µM | [17] 8.91 µM | [18] 10 µM

NC(=O)N/N=C/c1ccc([N+](=O)[O-])o1
inactive: [1] | [2] | [3] | [4] | [5] | [10] | [8]

COC(=O)C1=C(C)NC(C)=C(C(=O)OC)C1c1ccccc1[N+](=O)[O-]
inactive: [1] | [2] | [3] | [5] | [11] | [10] | [16]

CC1(C)[C@@H]2CC[C@@]1(C)C(=O)C2
inactive: [1] | [2] | [3] | [4] | [5] | [6] | [8]

CCCCCCCCCCCCOS(=O)(=O)O
inactive: [1] | [2] | [3] | [4] | [5] | [6] | [8]

CN(C)CCCN1c2ccccc2CCc2ccccc21
inactive: [11] | [12] | [6] | [6] | [9] | [7] | [14] | [16]

[Cl][In]([Cl])[Cl]
inactive: [1] | [2] | [3] | [4] | [5] | [6] | [8]

NC(N)=NCCC[C@H](N)C(=O)O
inactive: [11] | [12] | [13] | [14] | [16]

NCCNCCNCCN
inactive: [1] | [2] | [3] | [4] | [5] | [8]

Nc1ccc(S(=O)(=O)Nc2nccs2)cc1
inactive: [1] | [2] | [3] | [4] | [5] | [12] | [6] | [10]

NCCNCCNCCNCCN
inactive: [1] | [2] | [3] | [4] | [5] | [6] | [8]
